Structures are written as SMILES. “And” between values parts separate entries of the source, which are not always exact repeats. Equal values may be shown once. Out of some 16,000 compounds screened, about 5,800 (36%) were called active. About 23% were inconclusive and are not listed. Some of the results follow. Values without a mark were called inactive. The call rests on the fitted dose curve; in most records, active means well fitted curve in the direction sought with a large enough effect; inconclusive means small, poorly fitted or top-dose-only effect, or effect the other way; inactive means no such curve, though single readings can be large or run the other way.

The text below walks through data of PubChem BioAssay AID1851 (National Center for Advancing Translational Sciences (NCATS), 2009).
On the % scale 0 is the no-effect control and ±100 the full control effect.

For the test, the target named is Cytochrome P450 2C19 (Homo sapiens) (UniProt P33261). The test can be described thus: Cytochrome panel assay with activity outcomes. To be noted: recombinant CYP, pro-luciferin dealkylation, luminescence, p450-cyp2c19; series mostly up to 57.1 µM; activity, negative = inhibition: at the top concentration.
Sequence of Cytochrome P450 2C19 (Homo sapiens) (P33261 whole entry, looked up): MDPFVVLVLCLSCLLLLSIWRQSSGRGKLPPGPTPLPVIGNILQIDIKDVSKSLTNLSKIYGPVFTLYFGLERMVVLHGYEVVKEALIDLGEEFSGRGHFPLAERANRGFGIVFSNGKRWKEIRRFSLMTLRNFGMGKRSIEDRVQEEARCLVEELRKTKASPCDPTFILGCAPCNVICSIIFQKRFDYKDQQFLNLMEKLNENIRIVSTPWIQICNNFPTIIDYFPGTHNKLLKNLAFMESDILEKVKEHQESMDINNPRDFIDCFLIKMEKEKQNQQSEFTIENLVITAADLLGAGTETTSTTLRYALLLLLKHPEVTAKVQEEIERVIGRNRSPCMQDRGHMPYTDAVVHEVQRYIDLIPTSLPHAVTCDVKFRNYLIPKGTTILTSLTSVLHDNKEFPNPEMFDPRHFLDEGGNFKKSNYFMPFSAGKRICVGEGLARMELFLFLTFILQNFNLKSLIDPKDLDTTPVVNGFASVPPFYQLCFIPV
One may read the AC50 as the concentration at which the activity in the assay is half-maximal. For `CCOC(=O)c1cnn(-c2nc(-c3cccc(F)c3)cs2)c1C(F)(F)F`, the AC50 is 2.82 µM (active).

Turning to `COc1ncc2ncc(=O)n(CCC#N)c2n1`, the “activity, negative = inhibition” value was 5.25%.

`CCCN1C[C@@H](CSC)C[C@H]2c3cccc4[nH]cc(c34)C[C@@H]21`: the “activity, negative = inhibition” value is 43.8%.

For the compound `O=c1nc2ccccc2c2n1C[C@H](CN1CCN(c3ccccc3)CC1)N2`, the “activity, negative = inhibition” value was -14.1%.

In the case of `CC(C)NC(=O)N1CC[C@@]2(CCCN(C(=O)c3csnn3)C2)C1`, the “activity, negative = inhibition” value is 26.7%.

For `CCc1ccc(N(C(=O)c2ccoc2C)C(C(=O)NC2CCCC2)c2ccc(OC)cc2)cc1` (centres undefined), the AC50 was 14.1 µM (active).

`Cc1c(C(=O)O)oc2ccc(S(=O)(=O)NCc3ccc4c(c3)OCO4)cc12`: the “activity, negative = inhibition” value is -49.5%.

With `Cc1c(-c2c(C#N)c(N)nc3c2CCCCCC3)cnn1C`, the AC50 is 14.1 µM (active).

As to `Cc1ccc(S(N)(=O)=O)cc1NC(=O)/C=C/c1cccs1`, the “activity, negative = inhibition” value was -24.6%.

As to `CN[C@H]1[C@@H](O[C@@H]2[C@H](O[C@@H]3[C@@H](O)[C@@H](O)[C@@H](N=C(N)N)[C@@H](O)[C@@H]3N=C(N)N)O[C@H](C)[C@@]2(O)C=O)O[C@@H](CO)[C@@H](O)[C@H]1O`, the activity, negative = inhibition is 13.4% [at 25.6 µM].

`C[C@H]1COC(=O)[C@H](Cc2ccccc2)NC(=O)[C@@H](C)COC(=O)[C@H](Cc2ccccc2)NC1=O`: the activity, negative = inhibition was -17.3% [at 11.4 µM].

As for `CO[C@@H]1COC(=O)CC=C[C@@H](C)[C@@H]2C=C[C@H](O)[C@@H](COC(=O)[C@H](C)NC(=O)CC=C[C@H]1C)O2`, the activity, negative = inhibition was -12.2% [at 11.4 µM].

Take `COCC(C)n1c(C)cc(C(=O)CSc2nnc(Nc3ccccc3F)s2)c1C` (centres undefined): the AC50 was 2 µM (active).

For the compound `O=C(Nc1ccc2nc(-c3ccc(Br)o3)[nH]c2c1)c1ccco1`, the AC50 was 22.4 µM (active).

For the compound `O=S(=O)(c1ccccc1)N1CCC2(CCN(C(c3ccccc3)c3ccccc3)CC2)CC1`, the AC50 result was “inactive”.

In the case of `CC(C)N1CCN(c2ccncc2S(=O)(=O)N2CCCCC2)CC1`, the activity, negative = inhibition was -23.9% [at 11.4 µM].

Regarding `CC(C)CO/N=C1/C[C@@H](O)[C@@H](O)[C@@H]2[C@@H]3C(=O)N(Cc4ccc5c(c4)OCO5)C(=O)[C@H]3CC[C@H]12`, the AC50 was 3.98 µM (active).

For `Cc1cccc2c1Oc1ccccc1[C@@H]2NC(=O)c1ccc([N+](=O)[O-])cc1`, the activity, negative = inhibition was -12.7% [at 11.4 µM].

As for `COc1ccccc1NC(=O)c1cnc2n(c1=O)CCS2`, the “activity, negative = inhibition” value was -4.96%.

As to `C#CCSc1n[nH]c(-c2ccco2)n1`, the activity, negative = inhibition was 0.772% [at 11.4 µM].

For `c1ccc(Oc2cc(-c3ccccc3)ncn2)cc1`, the AC50 was 2.51 µM (active).

As to `C[C@@]1(C(NC(=O)c2ccc(-c3ccccc3)cc2)c2ccc(Cl)cc2)C[C@H]1C1CCCCC1` (some centres undefined), the “activity, negative = inhibition” value was -8.45%.

As to `C[C@@H]1/C=C\CC(=O)OC[C@H]2O[C@@H](C=C[C@@H]2O)[C@H](C)/C=C\CC(=O)OC1`, the activity, negative = inhibition was -20.4% [at 11.4 µM].

For the compound `CN1C[C@H](c2ccccc2)C(O)([C@]2(c3ccccc3)CN(C)C[C@@H](c3ccccc3)C2=O)[C@H](c2ccccc2)C1` (some centres undefined), the activity, negative = inhibition is 7.29% [at 11.4 µM].

Consider `Nc1[nH]c(=O)nc2c1ncn2[C@H]1O[C@@H](CO)[C@@H](O)[C@@H]1O`, for which the activity, negative = inhibition is 25.3% [at 11.4 µM].

Regarding `CCS(=O)(=O)c1ccc(C(=O)Nc2ccccc2)c(Cl)c1Cl`, the AC50 was 11.2 µM (active).

As to `NC[C@@H]1O[C@H](C23CC4CC(CC(C4)C2)C3)Cc2c1ccc(O)c2O`, the “activity, negative = inhibition” value was -13.6%.

Consider `CN(C)CCOC(=O)c1ccc(N)cc1`, for which the “activity, negative = inhibition” value was -21.2% [at 11.4 µM].

On to `CN(CCc1ccccn1)c1ccc2c(c1)Cc1ccccc1-2`, for which the AC50 was 0.794 µM (active).

On to `Cc1nc(SC(C(=O)c2ccccc2)c2ccccc2)n[nH]1` (centres undefined), for which the AC50 is 2.51 µM (active).

In the case of `COc1ccc(/C=C(/C(=O)Nc2ccccc2C(=O)NC(C)C)c2ccccc2)cc1`, the AC50 was 15.8 µM (active).

As for `Cc1ccc2c(c1)NCC(C(=O)NC1CCCCC1)O2` (centres undefined), the AC50 was 3.55 µM (active).

Regarding `CC1Cc2ccccc2N1C(=O)CSc1nnnn1C(C)C` (centres undefined), the AC50 was 4.47 µM (active).

For the compound `C[C@H](CN(C)C)C(=O)c1ccccc1C(=O)O`, the activity, negative = inhibition was 12.3% [at 11.4 µM].

For the compound `COc1cccc(Nc2ncc3nc(C)c(=O)n(CCC#N)c3n2)c1`, the “activity, negative = inhibition” value was -15.9%.

For the compound `COc1ccccc1NC(=O)C1=C(C)Nc2nc(-c3ccc(N(C)C)cc3)nn2C1c1ccncc1` (centres undefined), the AC50 was 14.1 µM (active).

Consider `Cc1cc(O)c(C(C)C)cc1N=Cc1ccccc1O`, for which the AC50 is 0.398 µM (active).

Regarding `O=C(O)c1cc2ccccc2c(S(=O)(=O)O)c1O`, the activity, negative = inhibition is 23.2% [at 11.4 µM].

Consider `NS(=O)(=O)c1ccc(NCc2ccccc2OCc2ccccc2F)cc1`, for which the AC50 is 6.31 µM (active).

Consider `N#Cc1c2c(c(-n3cnc4ccccc43)n3c1nc1ccccc13)CCC2`, for which the “activity, negative = inhibition” value is -23.5%.

As to `CC(C)Oc1ccc(C2CC(=O)NC3=C2C(=O)CCC3)cc1` (centres undefined), the AC50 was 22.4 µM (active).

Take `CCOC(=O)N1CCN(S(=O)(=O)c2ccc3[nH]cc(C(=O)O)c(=O)c3c2)CC1`: the “activity, negative = inhibition” value was -23.3%.

For the compound `Cc1cnc(CNc2cc(-c3cccc(C#N)c3)ncn2)cn1`, the “activity, negative = inhibition” value was -15.2%.

Regarding `CC(=O)OC[C@@H]1O[C@H](CCON=C(C)C)C=C[C@@H]1OC(C)=O`, the “activity, negative = inhibition” value is -20.6% [at 11.4 µM].

Turning to `COc1ccc(CC(=O)NC(=S)Nc2ccc(S(=O)(=O)NC(C)(C)C)cc2)cc1`, the AC50 was 25.1 µM (active).

`CCn1c(SCC(=O)OC)nc2sc3c(c2c1=O)CCC3`: the AC50 was 8.91 µM (active).

Take `O=C(CCCCC(=O)Nc1c(I)cc(I)c(C(=O)O)c1I)Nc1c(I)cc(I)c(C(=O)O)c1I`: the activity, negative = inhibition was 2.67% [at 25.6 µM].

`O=C(Nc1cccc(C(F)(F)F)c1)N(Cc1ccc(Cl)cc1)CC(O)C(F)(F)F` (centres undefined): the AC50 is 3.98 µM (active).

`CCCC(=O)Nc1nnc(CCN2CCCCC2)s1`: the “activity, negative = inhibition” value is -9.25%.

Consider `Nc1ncnc2c1nc(Br)n2[C@H]1O[C@H]2COP(=O)(O)O[C@H]2[C@@H]1O`, for which the “activity, negative = inhibition” value is -28.5%.

As to `CS(=O)(=O)N1CCC2(CCN(Cc3ccncc3)CC2)CC1`, the “activity, negative = inhibition” value was -33.9%.

For the compound `Nc1ccc(N(S(=O)(=O)c2ccccc2)S(=O)(=O)c2ccccc2)c(Cl)c1`, the AC50 was 0.158 µM (active).

With `O=C1c2ccccc2C(=O)C1c1ccccc1`, the activity, negative = inhibition was -10.9% [at 25.6 µM].

As to `COCCNC(=O)C1CC(c2cccc(OC)c2)=NO1` (centres undefined), the “activity, negative = inhibition” value was -24.6%.

Turning to `Cc1ccc(C2Nc3ccccc3C(=O)N2Cc2ccco2)cc1` (centres undefined), the AC50 was 2.82 µM (active).

Consider `N#CCCn1c(=O)c(-c2ccccc2)nc2cnc(Nc3ccccc3)nc21`, for which the “activity, negative = inhibition” value was -8.35%.

Consider `COc1ccc2c(c1OC)C(=O)O[C@@H]2[C@H]1c2c(cc3c(c2OC)OCO3)CCN1C`, for which the half-maximal activity concentration (AC50) is 0.158 µM (active).

As to `Fc1ccc(Nc2ncncc2-c2ccccc2C(F)(F)F)cc1`, the AC50 was 7.94 µM (active).

Take `COCc1nc2c([nH]1)c(=O)n(C)c(=O)n2CC(C)C`: the “activity, negative = inhibition” value is -17%.

For the compound `Cc1cc2c(=O)[nH]c(N)nc2nc1C`, the activity, negative = inhibition is 20.6% [at 11.4 µM].

On to `Cn1c(=O)c2[nH]c([C@@H]3CC(=O)C[C@H](c4nc5c([nH]4)c(=O)n(C)c(=O)n5C)N3)nc2n(C)c1=O`, for which the activity, negative = inhibition is 1.66% [at 11.4 µM].

On to `O=c1c2ccc([N+](=O)[O-])c3cccc(c32)c2nc3ccccc3n12`, for which the “activity, negative = inhibition” value is -7.67%.

Take `Cc1ccccc1OCC(=O)Nc1ccc(N2CCN(C(=O)C(C)C)CC2)c(Cl)c1`: the AC50 was 8.91 µM (active).

As to `O=S(=O)(NCc1cc(-c2ccccc2Cl)no1)c1ccccc1`, the AC50 was 0.158 µM (active).

With `O=C(O)CCC(=O)c1ccc2ccc3cccc4ccc1c2c34`, the activity, negative = inhibition is 25.1% [at 11.4 µM].

As for `Cn1c(=O)c(-c2cc(F)cc(F)c2)nc2cncnc21`, the “activity, negative = inhibition” value was -31.9%.

For the compound `CCCc1cc(=O)[nH]c(SCc2cc(Cl)ccc2OC(F)F)n1`, the AC50 was 2.82 µM (active).

Take `O=C(Nc1ccc(F)cc1)c1cc(S(=O)(=O)N2CCCCC2)cs1`: the AC50 is 22.4 µM (active).

Take `CCOC(=O)c1cnn(CCOC(=O)C(C)(C)C)c1NC(=O)C(C)(C)C`: the AC50 was 14.1 µM (active).

As for `CCOC(=O)CC(NC(=O)c1ccc(C)cc1)c1ccc(C)cc1` (centres undefined), the AC50 was 14.1 µM (active).

As to `COc1ccc(-c2noc(CCCC(=O)NCCc3ccccc3)n2)cc1OC`, the AC50 was 7.08 µM (active).

With `CC(C)(CC(=O)N1CCN(c2ccc(Cl)cc2)CC1)CC1=NS(=O)(=O)c2ccccc2N1`, the AC50 was 7.94 µM (active).

Take `COc1ccc(CCN2C(=NC(=O)CCC(=O)O)SC3CS(=O)(=O)CC32)cc1` (centres undefined): the AC50 was 14.1 µM (active).

With `O=C(Cc1ncc(C(F)(F)F)cc1Cl)Nc1cccc(Br)c1`, the AC50 is 2.82 µM (active).

Consider `CC(=O)/C(=N\N=C(N)N)c1ccccc1`, for which the activity, negative = inhibition is 102% [at 11.4 µM].

For `Cc1c2c(nc3ccccc13)-c1cccc(=O)n1C2`, the “activity, negative = inhibition” value was -10.1%.

Consider `O=C(c1cc(C(F)(F)F)cc(C(F)(F)F)c1)N1CCC[C@@]2(CCN(Cc3ccncc3)C2)C1`, for which the AC50 was 0.2 µM (active).

For `CN1CCN(C2=Cc3ccccc3Oc3ccc(Cl)cc32)CC1`, the AC50 is 3.98 µM (active).

Consider `COc1ccccc1NC(=O)CSc1nc2ccccc2cc1Cc1ccccc1`, for which the AC50 is 0.0398 µM (active).

For the compound `Cc1nnsc1SC(C)C(=O)O` (centres undefined), the “activity, negative = inhibition” value was -14.3%.

For the compound `O=C(CSc1nc(-c2ccccc2)cs1)N1CCc2ccccc21`, the AC50 was 2 µM (active).

Take `Cc1cc(NC(=O)Nc2ccc(N(C)C)cc2)c2cc(F)cc(F)c2n1`: the AC50 was 15.8 µM (active).

`O=C(C[N+]1(c2ccccc2)CCOCC1)c1ccccc1`: the activity, negative = inhibition is -17.3% [at 11.4 µM].

As to `S=c1[nH]nc(CSCc2ccccc2Cl)n1-c1ccccc1`, the AC50 is 0.708 µM (active).

Regarding `O=C(Nc1cccc(Br)c1)/C(=C\c1cccnc1)NC(=O)c1ccco1`, the “activity, negative = inhibition” value is -17.1%.

For the compound `COc1ccc2c3c([nH]c2c1)[C@H]1C[C@@H]2[C@@H](C[C@@H](O)[C@H](OC)[C@H]2C(=O)O)CN1CC3`, the activity, negative = inhibition is 19% [at 11.4 µM].

In the case of `CCC(C)NC(=O)CCS(=O)(=O)c1ccc(Br)s1` (centres undefined), the AC50 is 5.01 µM (active).

For the compound `O=C(O)C1=C/C(=C(/c2ccccc2)c2cc(C(=O)O)c(O)c3ccccc23)c2ccccc2C1=O`, the activity, negative = inhibition is 29% [at 11.4 µM] and -20.5% [at 11.4 µM].

With `N[C@@H](C(=O)O)c1cc(O)ccc1Cl`, the “activity, negative = inhibition” value is -10%.

Consider `Cc1ccc(NC(=O)C2C3CCCC2C3c2ccccc2)cc1C` (centres undefined), for which the AC50 result was “inactive”.

As to `O=C(COC(=O)c1cccnc1)c1ccc(Cl)c(Cl)c1`, the AC50 was 2.24 µM (active).

With `COc1ccc(-n2c(=O)c(-c3ccccc3)nc3cnc(N4CCNCC4)nc32)cc1`, the “activity, negative = inhibition” value is -16.4%.

As for `COc1cccc(CNc2ccc(F)c(Cl)c2)c1O`, the AC50 is 3.16 µM (active).

Turning to `Cc1cc2nc(CCN(C(=S)NCC(C)C)C3CCCC3)[nH]c2cc1C`, the AC50 was 2.24 µM (active).
